57 sequences from PMC9838217, “Structure of SALL4 zinc finger domain reveals link between AT-rich DNA binding and Okihiro syndrome” can be followed below.

Assay [1] has as its target T1, SALL4 ZFC4 R900W (HT-SELEX) (Mus musculus, UniProt Q8BX22 870-940, R900W).
T1 sequence: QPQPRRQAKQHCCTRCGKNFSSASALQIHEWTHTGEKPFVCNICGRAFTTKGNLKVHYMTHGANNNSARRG
As to the kind of experiment: HT-SELEX; high values mean tight binding. The conditions noted are these: protein: recombinant; vector His6-GST; dsDNA, one strand shown. The method in brief:
(§1)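 Purified recombinant mouse SALL4 zinc finger cluster 4 (residues 870–940, 1 µg) was incubated with library DNA (1.5 µg first cycle, 200 ng later) in 100 µl of 10 mM Tris–HCl pH 7.5, 50 mM NaCl, poly(dI-dC) and DTT for 10 min at room temperature, with Ni2+ bead capture and reselection for up to 6 cycles in triplicate. MiSeq reads were scanned for 6-mers. Binding signal is each canonical k-mer's read fraction as fold change relative to the initial random library.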

Assay [2] has as its target T2, SALL4 ZFC4 G921D (HT-SELEX) (Mus musculus, UniProt Q8BX22 870-940, G921D).
T2 sequence: T1 sequence with W31R, G52D
Kind of assay: HT-SELEX; high values mean tight binding. The conditions noted are these: protein: recombinant; vector His6-GST; dsDNA, one strand shown. The procedure, abridged:
as §1

Changes are numbered by the printed parent chain.

With CCCCGC, the binding signal in assay [1] is 0.0783 ± 0.012 fold-change vs cycle 0; in assay [2], 0.179 ± 0.0709 fold-change vs cycle 0.

With CGCGCA, the binding signal in assay [1] turned out to be 0.0534 ± 0.00681 fold-change vs cycle 0; in assay [2], 0.139 ± 0.0597 fold-change vs cycle 0.

Consider AGTGGC, for which the binding signal in assay [1] came to 0.299 ± 0.0198 fold-change vs cycle 0; in assay [2] it was 0.455 ± 0.0604 fold-change vs cycle 0.

On to GCGACC, for which the binding signal in assay [1] came to 0.112 ± 0.0125 fold-change vs cycle 0; in assay [2] it was 0.237 ± 0.0806 fold-change vs cycle 0.

With ATGCGC, the binding signal in assay [1] was 0.153 ± 0.00714 fold-change vs cycle 0; in assay [2], 0.28 ± 0.0818 fold-change vs cycle 0.

Turning to CCCCCA, the results for the binding signal in assay [1] and in assay [2] were 0.312 ± 0.0194 fold-change vs cycle 0 and 0.423 ± 0.0709 fold-change vs cycle 0, respectively.

AGGCCG: the binding signal was found to be 0.104 ± 0.0123 fold-change vs cycle 0 in assay [1] and 0.216 ± 0.0702 fold-change vs cycle 0 in assay [2].

CCGCGG: the binding signal in assay [1] stood at 0.0426 ± 0.00565 fold-change vs cycle 0; in assay [2] it was 0.128 ± 0.0621 fold-change vs cycle 0.

For GCCCGA, the binding signal in assay [1] amounted to 0.125 ± 0.0121 fold-change vs cycle 0; in assay [2], 0.243 ± 0.0758 fold-change vs cycle 0.

Turning to CGGTGC, the binding signal in assay [1] came out at 0.129 ± 0.00419 fold-change vs cycle 0; in assay [2], 0.238 ± 0.0719 fold-change vs cycle 0.

As for CAACGC, the binding signal came out at 0.263 ± 0.00747 fold-change vs cycle 0 in assay [1] and 0.409 ± 0.0649 fold-change vs cycle 0 in assay [2].

In the case of GCCCAA, the figures for the binding signal in assay [1] and in assay [2] were 0.245 ± 0.0152 fold-change vs cycle 0 and 0.387 ± 0.0671 fold-change vs cycle 0, respectively.

Take CCGCTC: the binding signal in assay [1] came to 0.151 ± 0.0178 fold-change vs cycle 0; in assay [2], 0.273 ± 0.0659 fold-change vs cycle 0.

In the case of GATGCC, the figures for the binding signal in assay [1] and in assay [2] were 0.3346 ± 0.00318 fold-change vs cycle 0 and 0.49 ± 0.0663 fold-change vs cycle 0, respectively.

As to GCATTA, the results for the binding signal in assay [1] and in assay [2] were 1.09 ± 0.0461 fold-change vs cycle 0 and 1.15 ± 0.019 fold-change vs cycle 0, respectively.

On to GGCACC, for which the binding signal came out at 0.163 ± 0.0146 fold-change vs cycle 0 in assay [1] and 0.28 ± 0.0664 fold-change vs cycle 0 in assay [2].

On to GTGCGA, for which the binding signal in assay [1] came out at 0.265 ± 0.00784 fold-change vs cycle 0; in assay [2], 0.4 ± 0.0639 fold-change vs cycle 0.

On to CCGCAA, for which the figures for the binding signal in assay [1] and in assay [2] were 0.234 ± 0.0164 fold-change vs cycle 0 and 0.347 ± 0.0535 fold-change vs cycle 0, respectively.

As for CGGCCC, the binding signal in assay [1] amounted to 0.0477 ± 0.00335 fold-change vs cycle 0; in assay [2], 0.134 ± 0.0582 fold-change vs cycle 0.

With CCTCCG, the binding signal was determined as 0.252 ± 0.0142 fold-change vs cycle 0 in assay [1] and 0.367 ± 0.0686 fold-change vs cycle 0 in assay [2].

Turning to CAGGGG, the figures for the binding signal in assay [1] and in assay [2] were 0.308 ± 0.0124 fold-change vs cycle 0 and 0.417 ± 0.0612 fold-change vs cycle 0, respectively.

With CGCATC, the binding signal came out at 0.304 ± 0.00796 fold-change vs cycle 0 in assay [1] and 0.441 ± 0.0726 fold-change vs cycle 0 in assay [2].

For the sequence GCGGCC, the values for the binding signal in assay [1] and in assay [2] were 0.0274 ± 0.00551 fold-change vs cycle 0 and 0.107 ± 0.0539 fold-change vs cycle 0, respectively.

CGCCGC: the binding signal in assay [1] stood at 0.0234 ± 0.0032 fold-change vs cycle 0; in assay [2] it was 0.091 ± 0.0475 fold-change vs cycle 0.

Consider ACGCTC, for which the binding signal came out at 0.345 ± 0.00842 fold-change vs cycle 0 in assay [1] and 0.503 ± 0.071 fold-change vs cycle 0 in assay [2].

Turning to CCGAGG, the binding signal in assay [1] stood at 0.251 ± 0.0139 fold-change vs cycle 0; in assay [2], 0.375 ± 0.0741 fold-change vs cycle 0.

Turning to GAACGC, the binding signal was found to be 0.308 ± 0.012 fold-change vs cycle 0 in assay [1] and 0.446 ± 0.0568 fold-change vs cycle 0 in assay [2].

Take GCCCGC: the binding signal in assay [1] was determined as 0.0368 ± 0.00404 fold-change vs cycle 0; in assay [2], 0.115 ± 0.0587 fold-change vs cycle 0.

In the case of GCCTCA, the binding signal stood at 0.364 ± 0.0186 fold-change vs cycle 0 in assay [1] and 0.513 ± 0.0755 fold-change vs cycle 0 in assay [2].

ATGGCC: the values for the binding signal in assay [1] and in assay [2] were 0.263 ± 0.0192 fold-change vs cycle 0 and 0.413 ± 0.0521 fold-change vs cycle 0, respectively.

Consider AGCGCT, for which the binding signal came out at 0.189 ± 0.0213 fold-change vs cycle 0 in assay [1] and 0.343 ± 0.109 fold-change vs cycle 0 in assay [2].

With CGACGA, the figures for the binding signal in assay [1] and in assay [2] were 0.288 ± 0.00345 fold-change vs cycle 0 and 0.415 ± 0.0734 fold-change vs cycle 0, respectively.

As for CGACCA, the binding signal in assay [1] was 0.322 ± 0.0112 fold-change vs cycle 0; in assay [2], 0.456 ± 0.0665 fold-change vs cycle 0.

In the case of CCGAGC, the binding signal in assay [1] is 0.158 ± 0.00799 fold-change vs cycle 0; in assay [2], 0.273 ± 0.0808 fold-change vs cycle 0.

With CGTCCC, the binding signal was 0.238 ± 0.0171 fold-change vs cycle 0 in assay [1] and 0.351 ± 0.0721 fold-change vs cycle 0 in assay [2].

As for ACGACG, the binding signal came out at 0.31 ± 0.0104 fold-change vs cycle 0 in assay [1] and 0.425 ± 0.0391 fold-change vs cycle 0 in assay [2].

Consider CCCCGA, for which the binding signal in assay [1] worked out at 0.246 ± 0.0185 fold-change vs cycle 0; in assay [2], 0.358 ± 0.0831 fold-change vs cycle 0.

For CGCCTC, the binding signal is 0.152 ± 0.0261 fold-change vs cycle 0 in assay [1] and 0.277 ± 0.0696 fold-change vs cycle 0 in assay [2].

For CAGCCG, the results for the binding signal in assay [1] and in assay [2] were 0.115 ± 0.00217 fold-change vs cycle 0 and 0.229 ± 0.0654 fold-change vs cycle 0, respectively.

CTGGCA: the binding signal in assay [1] is 0.281 ± 0.0156 fold-change vs cycle 0; in assay [2], 0.413 ± 0.0619 fold-change vs cycle 0.

As to CGCACC, the binding signal in assay [1] was 0.132 ± 0.00899 fold-change vs cycle 0; in assay [2], 0.24 ± 0.0749 fold-change vs cycle 0.

As for CGGCAG, the binding signal in assay [1] stood at 0.106 ± 0.00823 fold-change vs cycle 0; in assay [2] it was 0.214 ± 0.0627 fold-change vs cycle 0.

Consider CGCGCC, for which the values for the binding signal in assay [1] and in assay [2] were 0.0255 ± 0.00279 fold-change vs cycle 0 and 0.0934 ± 0.0574 fold-change vs cycle 0, respectively.

Turning to ACGCTG, the binding signal came to 0.298 ± 0.0226 fold-change vs cycle 0 in assay [1] and 0.41 ± 0.058 fold-change vs cycle 0 in assay [2].

For the sequence GAGGCA, the figures for the binding signal in assay [1] and in assay [2] were 0.367 ± 0.0203 fold-change vs cycle 0 and 0.505 ± 0.1 fold-change vs cycle 0, respectively.

For the sequence GCGGGA, the binding signal in assay [1] is 0.149 ± 0.0162 fold-change vs cycle 0; in assay [2] it was 0.256 ± 0.0688 fold-change vs cycle 0.

AGACGC: the binding signal in assay [1] was found to be 0.274 ± 0.0116 fold-change vs cycle 0; in assay [2], 0.405 ± 0.0774 fold-change vs cycle 0.

As for CCCGGG, the values for the binding signal in assay [1] and in assay [2] were 0.132 ± 0.0102 fold-change vs cycle 0 and 0.234 ± 0.0711 fold-change vs cycle 0, respectively.

On to CCGCGC, for which the binding signal was found to be 0.0273 ± 0.00598 fold-change vs cycle 0 in assay [1] and 0.0941 ± 0.0469 fold-change vs cycle 0 in assay [2].

Regarding AGCGAC, the binding signal is 0.253 ± 0.0224 fold-change vs cycle 0 in assay [1] and 0.41 ± 0.0789 fold-change vs cycle 0 in assay [2].

Consider CTGCGA, for which the binding signal in assay [1] was 0.28 ± 0.0255 fold-change vs cycle 0; in assay [2], 0.404 ± 0.0745 fold-change vs cycle 0.

Consider CCGTCC, for which the binding signal in assay [1] was 0.206 ± 0.0173 fold-change vs cycle 0; in assay [2], 0.337 ± 0.0624 fold-change vs cycle 0.

On to CGGCTA, for which the binding signal stood at 0.246 ± 0.00516 fold-change vs cycle 0 in assay [1] and 0.375 ± 0.0584 fold-change vs cycle 0 in assay [2].

In the case of GCAGAC, the binding signal in assay [1] turned out to be 0.369 ± 0.0281 fold-change vs cycle 0; in assay [2], 0.48 ± 0.0825 fold-change vs cycle 0.

Regarding CCGCTA, the binding signal turned out to be 0.299 ± 0.0278 fold-change vs cycle 0 in assay [1] and 0.434 ± 0.0518 fold-change vs cycle 0 in assay [2].

As to GGCTGA, the binding signal in assay [1] stood at 0.349 ± 0.0304 fold-change vs cycle 0; in assay [2], 0.483 ± 0.072 fold-change vs cycle 0.

Consider GCATGC, for which the binding signal was determined as 0.3 ± 0.0114 fold-change vs cycle 0 in assay [1] and 0.437 ± 0.0507 fold-change vs cycle 0 in assay [2].
